IL-1B inflam inh: inflammasome signaling inhibition, IL-1 beta readout; THP-1 LPS/ATP IL-1B secretion, AlphaLISA, 16 h; hits give low values; activity change, % at 57.5 µM; 4.7% of 360,000 active; AID 743279; in the data active = activity change below about -50%; inconclusive = mostly about -30% to -49%
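Secreted IL-1B measured by AlphaLISA bead assay after 16 h compound exposure of THP-1 cells; compounds (final up to 57.5 uM) added 1 h before LPS (250 ng/mL) and ATP (1.25 mM) stimulation; lower signal means less secretion.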
TDP1 cell CPT: DT40-hTDP1 cell growth loss with CPT; chicken DT40 Tdp1-/-;hTDP1 cells + 20 nM CPT, ATP luminescence, 48 h; Potency, µM (highest dose often 46.2 µM), inactives show at the top dose activity change, negative = growth inhibition, actives largely listed as inhibitors; 12% of 420,000 active; AID 686979; note: potency is the fitted concentration of half-maximal effect; nearly all actives have a fitted effect of over 55% in size
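Chicken DT40 Tdp1-/- cells complemented with human TDP1, 400 cells/well, exposed to compounds plus 20 nM camptothecin for at least 48 h at 37 C; viability read as ATP content by CellTiter-Glo luminescence.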
HT1080-NT tox: kills 2HG-producing HT-1080-NT fibrosarcoma cells; 1.6% of 360,000 active; AID 686970; HT-1080-NT fibrosarcoma viability, CellTiter-Glo ATP luminescence, 48 h; Potency, µM (series often up to 46.1 µM), inactives show at the top dose activity, negative = less viability, actives largely listed as cytotoxic;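 note: NT is the 2HG producing partner of a matched IDH1 knockdown line; potency is the fitted concentration of half-maximal effect; 0% = DMSO-treated cells and -100% = media-only wells without cells; nearly all actives have a fitted effect of over 55% in size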
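Read-out is CellTiter-Glo luminescence after 10 minutes at room temperature, following 48 hours' compound treatment of HT-1080-NT cells (750 cells/well, RPMI, 5% FBS, 37 degrees C).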
HT1080 IDH1KD tx: kills HT-1080 cells with IDH1 knockdown; HT-1080 IDH1 knockdown viability, ATP luminescence, 48 h; Potency, µM (doses to about 46.1 µM), for the others: top-dose activity, negative = toxicity, actives largely listed as cytotoxic; 2% of 360,000 active;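 note: potency is the fitted concentration of half-maximal effect; 0% = DMSO wells and -100% = cell-free medium wells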
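Viability of IDH1-knockdown HT-1080 fibrosarcoma cells was assessed by CellTiter-Glo after 48 h at 37 °C with titrated compound; concentration-effect curves were classified by fit quality and response size.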
TDP1 cell noCPT: qHTS for Inhibitors of human tyrosyl-DNA phosphodiesterase 1 (TDP1): qHTS in cells in absence of CPT | DT40 Tdp1-/- hTDP1 cells, no CPT, ATP luminescence, 48 h | Potency, µM (highest dose often 46.2 µM), without a hit: at the top dose activity change, negative = growth inhibition, most hits filed as inhibitors | 15% of 420,000 active | AID 686978, 2013; note: potency is the fitted concentration of half-maximal effect; nearly all actives have a fitted effect of over 55% in size
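Chicken DT40 Tdp1-/- cells stably complemented with human TDP1 were seeded at 400 cells/well with DMSO in place of 20 nM camptothecin. After compound pinning, cells grew at least 48 hr at 37 °C; viability read by CellTiter-Glo luminescence.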
* hit, by the source's call; ? = inconclusive; · = no result given. The list is not random: actives were taken first. Their share in the collection is about 19%. Unless noted, calls come from the whole dose curve; as a rule, active = well fitted curve in the direction sought with a large enough effect; inconclusive = small, poorly fitted or top-dose-only effect, or another doubt; inactive = no such curve, though single readings can be large; an effect the other way counts as inactive or inconclusive. Unless noted, % is set by controls: 0 for no effect and ±100 for the full control effect.

SMILES	IL-1B inflam inh	TDP1 cell CPT	HT1080-NT tox	HT1080 IDH1KD tx	TDP1 cell noCPT
COc1ccc(-c2nnn(CC(=O)N(Cc3ccccc3Cl)C(C(=O)NCC3CCCO3)c3ccco3)n2)cc1OC (centres undefined)	-22	?	-5%	-27%	?
CCC(=O)N1c2ccccc2CC1C(=O)NCCN1CCN(c2cccc(C)c2C)CC1 (centres undefined)	·	23µM*	·	·	?
Cc1cc2occ(CC(=O)N(CC(C)C)c3c(N)n(Cc4ccccc4)c(=O)[nH]c3=O)c2cc1C	-23	-27%	5%	14%	?
CN(CCCC(=O)NCc1ccc2c(c1)OCO2)S(=O)(=O)c1ccc([N+](=O)[O-])cc1	-3	?	0%	-1%	23µM*
CN(c1ccccc1)S(=O)(=O)c1cccc(C(=O)N2CCCCCC2)c1	-1	16µM*	1%	-3%	21µM*
Cc1cccc(N(CC(=O)NC2CCCC2)C(=O)c2cc3cc4cccc(C)c4nc3s2)c1C	?	18µM*	6%	-8%	16µM*
CCCN1CCN(CCCNC(=S)Nc2ccc(F)cc2)CC1	12	-7%	12%	6%	24%
O=C(CN1C(=O)C2C3C=CC(C4CC34)C2C1=O)Oc1ccccc1 (centres undefined)	4	5%	19%	10%	0%
COc1ncc(-c2c(-c3ccccc3OC)sc3ccccc23)cn1	-6	?	?	16µM*	?
Cc1ccc(-c2nc3c(c(=O)[nH]c(=O)n3CC(C)C)n2CC(C)C)cc1[N+](=O)[O-]	-9	?	-26%	-9%	29µM*
CC1(C)OC2CC3C4CCC5=CC(=O)C=C[C@@]5(C)[C@]4(F)C(O)C[C@@]3(C)[C@]2(C(=O)CO)O1 (some centres undefined)	·	1%	·	·	1%
CCc1cc(C(c2ccc(OC)c(OC)c2)N2CCOCC2)c(NC(=O)c2ccccc2)s1 (centres undefined)	-124*	?	-5%	-29%	21µM*
CN(CC(O)CON=C1c2ccccc2-c2ccccc21)S(=O)(=O)c1ccc(Br)cc1 (centres undefined)	?	16µM*	?	?	?
O=C(c1ccccc1)N1CCN2C(=O)c3ccccc3C12c1ccc(Cl)cc1 (centres undefined)	?	21µM*	-26%	-22%	18µM*
O=C(Nc1cccc(S(=O)(=O)N2CCCCC2)c1)c1ccc(OCC2CCCO2)cc1 (centres undefined)	-15	21µM*	-12%	-11%	16µM*
O=C(NC(=S)Nc1ccc(CN2CCOCC2)cc1)c1ccc(-c2ccc(Cl)cc2)o1	0	?	13%	3%	?
COc1ccc(-n2nc(C(=O)NCC(=O)N3CCCC(C)C3)c3ccccc3c2=O)cc1 (centres undefined)	-10	-14%	-7%	-9%	21µM*
CCc1ccc2oc(C(=O)N3CCN(c4ccc(OC)cc4)CC3)cc(=O)c2c1	-84*	11%	-4%	-2%	?
CCNc1ccc(S(=O)(=O)N(C)C)cc1NCC(=O)Nc1ccccc1Cl	6	?	-7%	-1%	?
CC(NC(=O)CSc1ncccn1)c1ccc(Cl)cc1Cl (centres undefined)	22	-5%	7%	7%	?
O=C(C1CCN(S(=O)(=O)c2ccc3c(c2)OCCO3)CC1)N1CCc2ccccc21	-7	?	6%	-1%	21µM*
CC(=O)Nc1ccc(Nc2ccccc2)cc1	1	?	8%	17%	1%
CCCC(=O)Nc1ccc(Sc2ccc([N+](=O)[O-])cc2)cc1	?	2.3µM*	?	?	2.3µM*
CS(=O)(=O)N(CC(=O)Nc1ccc(S(=O)(=O)N2CCOCC2)cc1)c1ccccc1Br	-4	-16%	-2%	2%	?
CCc1nc2c(OCc3ccccc3)cccn2c1N(C)C(=O)Nc1ccccc1OC	-4	?	24%	12%	?
SMILES	IL-1B inflam inh	TDP1 cell CPT	HT1080-NT tox	HT1080 IDH1KD tx	TDP1 cell noCPT
CC(C)(C)OC(=O)N1CCN(C(c2ccnc3ccccc23)c2nnnn2-c2ccc3c(c2)OCCO3)CC1 (centres undefined)	6	?	-11%	?	16µM*
Nc1ncnc(N2CCc3ccccc32)c1[N+](=O)[O-]	-1	5.8µM*	-5%	6%	7.3µM*
CSCC(CO)NS(=O)(=O)c1ccc(C)cc1 (centres undefined)	12	2%	2%	16%	-9%
Cc1c(C(=O)Nc2ccc(F)c(F)c2)oc2ccc(S(=O)(=O)N3CCC4(CC3)OCCO4)cc12	·	13µM*	·	·	12µM*
CCN(Cc1ccccc1)C(c1cccc(C#N)c1)c1nnnn1C(C)(C)C (centres undefined)	1	?	-23%	?	23µM*
CCOc1ccccc1NC(=O)C1CCN(S(=O)(=O)c2cccc3nonc23)CC1	·	-12%	·	·	?
O=C(CCc1nc2ccccc2c(=O)[nH]1)Nc1nnc(SCc2ccccc2F)s1	27	13µM*	11%	4%	16µM*
Cc1ccc2c(c1)N(CC(=O)N1CCN(c3nc4ccccc4s3)CC1)C(=O)C(C)O2 (centres undefined)	-9	?	4%	?	?
OCC1(Cc2ccccc2)CCN(CCCC2CCCC2)CC1	-11	?	9%	11%	?
CN1CCN(c2nc3c(c(=O)n(C)c(=O)n3C)n2Cc2cccc(Br)c2)CC1	?	-23%	-5%	-4%	-7%
CC(=O)NCCNC(=O)C1(C)Cc2c(-c3ccccc3)ccnc2O1 (centres undefined)	8	-15%	?	1%	-13%
O=C(Nc1c(C(=O)N2CCC(N3CCCCC3)CC2)oc2ccccc12)c1c(F)cccc1F	?	-7%	-13%	-2%	13%
CC(=O)Nc1ccc(SCCC2CCCCN2C)cc1 (centres undefined)	-16	6%	2%	0%	1%
Cn1nc(C(=O)NNC(=O)c2ccccc2Br)c2ccccc2c1=O	9	-2%	4%	0%	-3%
Cc1ccc(-c2nc(SCC(=O)Nc3cc(C)on3)c3c(=O)n(C)c(=O)n(C)c3n2)cc1	0	12µM*	-2%	1%	15µM*
Cc1cccc(-[n+]2c(C)cc(C)c3c(=O)[nH]c(=O)[nH]c32)c1	-6	?	3%	-3%	-87%
Cc1nc(-c2ccc(C(=O)Nc3cccc(Br)c3)cc2)cs1	-25	?	?	?	21µM*
CNC(=S)N1CCC(NC(=O)C(Cc2ccccc2)NC(C)=O)CC1 (centres undefined)	6	0%	21%	11%	7%
NC(CCc1ccccc1)c1csc(Nc2nncc3ccccc23)n1 (centres undefined)	?	21µM*	?	?	21µM*
CCCCC(CC)C(=O)Nc1cc(C(=O)NCCC)ccc1N1CCC2(CC1)CC(c1ccccc1)=NO2 (centres undefined)	-17	6.5µM*	-1%	0%	?
COCc1cnc(C)nc1N	22	7%	15%	9%	-17%

From PubChem BioAssay
